# CYP2C9 act: activators of human CYP2C9; recombinant CYP2C9, luciferin-H conversion, luminescence; hits give high values; factor 1 = untreated enzyme, 0 = blocked; AID 1024; activation factor at 5 µM; 96,000 tested, 1.4% active; P11712;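 active = activation factor of 2 or more for CYP2C9 at a 5 µM dose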;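 note: 0 = sulfaphenazole-blocked wells and 1 = vehicle-only wells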
# Mac1 fbg inh: CD11b/CD18-fibrinogen binding inhibition. P05107+P11215. 93,000 tested, 0.54% active. inhibition, % at 10 µM. AID 1497. K562 CD11b/CD18 adhesion to fibrinogen, ATPlite luminescence; Mn2+ added to activate the integrin;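 active = primary inhibition of 50% or more at 10 µM, then 40% or more on retest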
# CYP2C9 inhib: human CYP2C9 inhibition; P11712; CYP2C9 Supersomes, luciferin-H conversion, luminescence; inhibition, % at 5 µM; 96,000 tested, 20% active;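 active = blocking of liver enzyme CYP2C9 beyond about 50% at 5 µM, limit read from the data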
# CYP2C19 inh: blocks human cytochrome P450 2C19. CYP2C19 Supersomes, luciferin-H EGE luminescence, 30 min. inhibition, % at 5 µM. 96,000 tested, 21% active;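 active = CYP2C19 inhibition above a set limit at 5 µM in the primary screen, cut at about 50% in these data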;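 note: plate controls were negative control wells for no effect and 2.5 mM tranylcypromine positive control for full effect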
# Target sequence (P33261 whole entry, looked up): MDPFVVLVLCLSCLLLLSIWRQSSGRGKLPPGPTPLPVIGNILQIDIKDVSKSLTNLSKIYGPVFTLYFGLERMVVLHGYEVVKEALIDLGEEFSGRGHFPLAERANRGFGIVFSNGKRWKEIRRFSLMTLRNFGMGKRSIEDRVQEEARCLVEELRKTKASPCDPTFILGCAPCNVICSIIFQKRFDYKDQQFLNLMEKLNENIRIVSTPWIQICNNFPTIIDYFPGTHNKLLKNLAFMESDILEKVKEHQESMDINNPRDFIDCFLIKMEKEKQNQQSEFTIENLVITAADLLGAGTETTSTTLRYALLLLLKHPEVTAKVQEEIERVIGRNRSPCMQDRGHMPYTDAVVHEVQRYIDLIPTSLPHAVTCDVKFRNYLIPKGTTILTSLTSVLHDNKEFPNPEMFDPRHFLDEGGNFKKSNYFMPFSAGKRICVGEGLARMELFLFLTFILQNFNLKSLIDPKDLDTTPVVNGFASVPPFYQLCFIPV
# CYP2C19 act: increases human CYP2C19 enzyme activity | P33261 | recombinant CYP2C19, luciferin-H EGE luminescence; hits give high values; 0 = fully inhibited enzyme, 1 = untreated enzyme | activation factor at 5 µM | 96,000 tested, under 10 active | AID 1025;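 active = activation factor of at least 2 at 5 µM in the primary screen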;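 note: 0 = wells with 2.5 mM tranylcypromine and 1 = vehicle-only wells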
# CD11b adhes enh: enhancers of human CD11b/CD18 binding to fibrinogen; P05107+P11215; K562 CD11b/CD18 adhesion to fibrinogen, ATPlite luminescence; activation, % at 10 µM; 93,000 tested, 0.07% active; AID 1499;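 active = 10 µM primary screen giving 50% or more activity, confirmed by 40% or more on retest at that dose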
# * = called active by the depositor; nt = not tested or not shown. An excerpt weighted towards active compounds, which were near 28% of everything screened.
SMILES,CYP2C9 act,Mac1 fbg inh,CYP2C9 inhib,CYP2C19 inh,CYP2C19 act,CD11b adhes enh
COc1c2occc2c(OC)c2c(=O)cc(C(F)(F)C(F)(F)F)oc12,0.4,-2.0,60.6*,98.1*,0,3.8
CCN(C(=O)Cn1c(=O)n(Cc2ccccc2)c(=O)c2ccccc21)c1cccc(C)c1,0.1,-12.3,85.6*,4.7,1,1.9
CC1=NN(c2ccc(F)cc2)C(=O)C1C(c1cccc(O)c1)c1c(C)[nH]n(-c2ccc(F)cc2)c1=O (centres undefined),0.4,nt,59.2*,7.4,0.9,nt
CCN(CC)c1ccc(NC(=O)CN2CCN(S(=O)(=O)c3cc(Cl)ccc3OC)CC2)cc1,1.3,16.9,-28.3,72.4*,0.3,-0.9
CCOC(=O)N1CCN(Cc2nc3c(c(=O)n(C)c(=O)n3C)n2Cc2ccc(F)cc2)CC1,1.2,-3.2,-23.1,-6.8,1.1,4.1
CCOc1ccc(NC(=O)CCN2CCN(c3ccccc3OC)CC2)cc1,0.8,-1.8,17.3,6.0,0.9,1.1
O=C1NN(c2ccccc2)C(=O)/C1=C\c1cccc(OC(=O)c2cccs2)c1,0,-6.9,95.8*,51.9*,0.5,4.5
COc1ccc(-c2nc(CSCC(=O)NC3CCCc4ccccc43)c(C)o2)cc1OC (centres undefined),0.3,2.2,66.1*,60.6*,0.4,-1.6
Cn1nnnc1SCC(=O)Nc1ccccc1-c1ccccc1,0.7,-8.8,29.2,36.9,0.6,3.0
CC(C)COCC1CC2(CC(C)C(=O)CC2=O)C(=O)O1 (centres undefined),0.8,0.1,20.7,7.6,0.9,-3.9
CCN(CC)C(=O)COc1ccc(-c2ccccc2)cc1,0.8,2.3,16.9,40.0,0.6,0.3
CCOC(=O)N1CCC(=NNC(=O)COc2cccc(C)c2)CC1,nt,-7.1,nt,nt,nt,5.2
O=C(c1ccccc1[N+](=O)[O-])N1CCC(Cc2ccccc2)CC1,0.4,nt,60.2*,66.2*,0.3,nt
O=C(Nc1ccccc1C(F)(F)F)C1CC(=O)N(c2ccccc2F)C1 (centres undefined),0.9,nt,12.7,15.8,0.8,nt
O=C(O)c1[nH]nc2c1COc1ccccc1-2,1.1,-4.4,-14.0,-20.6,1.2,-0.5
CCOc1ccc(CCN2C(=O)CCC2(C)C(=O)NC(C)CC)cc1OCC (centres undefined),1,-14.1,4.2,6.3,0.9,-5.6
N#CCOC(=O)c1sccc1-n1cccc1,2*,nt,-95.2,9.3,0.9,nt
Cc1ccccc1OCCNC(=S)Nc1ccccc1,0.9,nt,8.8,70.2*,0.3,nt
CCC1(C(=O)c2ccc(Cl)cc2)C2c3ccccc3OC(=O)C21C(=O)Nc1ccccc1 (centres undefined),nt,-3.1,nt,nt,nt,5.9
COc1ccc(S(=O)(=O)Nc2ccc3c(c2)OCO3)cc1OC,0.5,-3.8,46.8,100.0*,0,4.1
Cn1c(=O)c2c(nc(OCc3ccc4c(c3)OCO4)n2Cc2ccccc2Cl)n(C)c1=O,0.9,-3.5,10.2,56.2*,0.4,-0.4
CCCCOc1ccc(/C=N/NC(=O)c2csc(C)c2C)cc1,0.4,18.7,60.0*,65.4*,0.3,-5.8
O=C(CSc1nnc(-c2ccccc2)n1Cc1ccccc1)N1CCCC1,1.1,1.2,-6.2,-5.0,1.1,0.3
CN1c2ccccc2C(C)(C)C12CCCC(=O)N2 (centres undefined),1.1,16.2,-7.1,6.3,0.9,-7.0
O=C(CN1CCC(n2nnc3cc(F)ccc32)CC1)Nc1ccccc1N1CCOCC1,0.1,8.4,85.4*,96.3*,0,3.7
SMILES,CYP2C9 act,Mac1 fbg inh,CYP2C9 inhib,CYP2C19 inh,CYP2C19 act,CD11b adhes enh
Cc1cc(C)c2c(c1)-c1cc(C)nn1C(c1ccc3c(c1)OCO3)N2 (centres undefined),0.8,6.1,20.0,33.1,0.7,6.9
S=C(NCc1ccco1)Nc1cccc(Cl)c1,1.2,34.9,-15.8,34.1,0.7,-9.6
COc1ccc(-c2nc(CS(=O)CC(=O)NC3CCCc4ccccc43)c(C)o2)cc1OC (centres undefined),0.1,-7.4,88.0*,55.9*,0.4,4.5
CC1CC(C)CN(c2nc3c(c(=O)n(C)c(=O)n3C)n2C)C1 (centres undefined),1,-18.7,-0.6,1.6,1,1.6
COc1ccc(/C=N/n2c(SC)nnc2-c2ccccc2)c(OC)c1OC,0.3,25.5,67.4*,78.8*,0.2,-6.2
O=C(CN1C(=O)c2ccccc2C1=O)NCc1ccncc1,0.7,-10.8,27.8,42.1,0.6,-3.8
CCOc1ccc2cc(/C=C/C(=O)c3ccco3)c(Cl)nc2c1,0.7,8.8,25.1,18.1,0.8,0.5
COC(=O)c1ccc(C(=O)OC)c(NC(=O)COC(=O)CC2CC3CCC2C3)c1 (centres undefined),0.6,-9.6,38.3,31.1,0.7,-1.1
CC(C)C(C)NC(=O)COc1ccc(-c2ccccc2)cc1 (centres undefined),0.1,0.5,87.2*,18.0,0.8,-3.9
CCN(CC)C(=O)COc1ccc(CC(=O)O)cc1OC,1,-3.0,2.2,-6.4,1.1,-0.1
CC1CC(C)CN(C(=O)COC(=O)CNS(=O)(=O)/C=C/c2ccccc2)C1 (centres undefined),1,30.9,0.1,9.8,0.9,-0.9
Fc1ccc(-c2nc3c(Cl)cc(C(F)(F)F)cn3c2Cl)cc1,0.9,-19.7,6.8,23.3,0.8,0.5
Cc1ccc(C)c(N2CCN(Cc3nnnn3C3CCCCC3)CC2)c1,0.6,15.1,41.5,55.8*,0.4,0.5
C=CCNC(=O)c1ccc(CNS(=O)(=O)c2ccc(NC(C)=O)cc2)cc1,0.4,3.5,57.0*,8.9,0.9,0.1
COC(=O)c1ccc(C)c(NC(=O)CCSc2ccc(Cl)cc2)c1,0.6,-7.2,38.6,49.3,0.5,-2.8
CCc1ccc(Nc2nnc(SCC(=O)Nc3cccnc3Cl)s2)cc1,nt,-15.0,nt,nt,nt,-2.6
O=C(NCC1COc2ccccc2O1)C1C2C=CC3(CN(Cc4ccccc4Cl)C(=O)C13)O2 (centres undefined),0.9,nt,9.8,10.5,0.9,nt
Cc1ccc(Cl)cc1Nc1nc(-c2sc(NC(=O)c3ccccc3)nc2C)cs1,0.2,nt,76.6*,52.1*,0.5,nt
CCN1CCN(CC(=O)Nc2ccc(Cl)c(Cl)c2)C(=O)C1=O,0.9,3.0,10.8,-7.4,1.1,0.5
O=C(O)c1ccccc1C(=O)OCc1ccccc1,1.1,10.5,-8.3,-2.2,1,2.2
CN(C)c1ccc(C(c2nnnn2CCOC(=O)Nc2ccc(Cl)cc2)N2CCOCC2)cc1 (centres undefined),0.1,-7.1,87.4*,93.2*,0.1,-1.4
COc1ccc(OCCOC(=O)c2ccc(-n3cnnn3)cc2)cc1,0.3,-27.6,73.1*,31.8,0.7,-3.1
